Many of the other results were omitted from the sample, so hits are more common in it than they were.
Pf apPOL inh: Pf-apPOL DNA polymerase inhibition; Recombinant Pf-apPOL, molecular beacon fluorescence, 1.5 h; inhibition, % at 10 µM; actives 0.25% (n = 210,000); AID 1794808
mHTT CaM bind: disrupts binding of mutant huntingtin to calmodulin; P42858; AlphaScreen His-mHTT/GST-CaM binding, luminescence; inhibition, % at 15 µM; actives 3.6% (n = 190,000); AID 1671202
Large screens that a line does not name were inactive; ! = not active in a repeat. Rule as the data show it: active = inhibition above about 50%; inactive = the rest.

CC(C)C[C@@H](COCc1ccc(C(F)(F)F)cc1)N1CCN(C(=O)c2ccc(C(F)(F)F)cc2)CCC1=O	mHTT CaM bind 93
Cc1cccc(N2CCN(Cc3nc(C(=O)Nc4ccc(F)cc4)co3)CC2)c1C	none
COC[C@H]1CCCN1c1ccc2c(c1)O[C@H](COCc1ccccc1)CN([C@@H](C)c1ccccc1)S2(=O)=O	none
CC(C)(C)n1nc2c(c1NC(=O)CCc1ccccc1)CSC2	none
O=[N+]([O-])c1ccc2c(c1)OCCOCCOCCO2	none (no result: mHTT CaM bind)
COc1ccc(C2CC(C(F)(F)F)n3nc(C(=O)N4CCCCC4C)c(Cl)c3N2)cc1 (stereo unspecified)	none
O=C(NC1CC2CC1N(C(=O)c1ccccc1)C2)c1ccccc1 (stereo unspecified)	none
CC12OC(=N)C(C#N)(C1c1ccccc1)C(C#N)(C#N)C(c1ccccc1)O2 (stereo unspecified)	none
O=C(Nc1ccc(N2CCOCC2)c(Cl)c1)c1ccccc1	none
Clc1ccc(Nc2nc3nonc3nc2Nc2ccc(Cl)c(Cl)c2)cc1Cl	none (no result: Pf apPOL inh)
CCCCC(=O)Nc1c(-c2cccc(F)c2)nc2cc(C)ccn12	none
O=C1Nc2ccc(Br)cc2/C1=C/c1ccccc1F	none
CC1(C)CC(N2COc3ccc4c5c(oc4c3C2)C(=O)c2ccccc2C5=O)CC(C)(C)N1	mHTT CaM bind 96.0!
CN1CCc2cc(C(CNC(=O)C34CC5CC(CC(C5)C3)C4)N3CCCCC3)ccc21 (stereo unspecified)	none
CCCCC[C@H](C)N1C[C@H](COCc2ccccc2)Oc2cc(N3CC[C@@H](O)C3)ccc2S1(=O)=O	mHTT CaM bind 92
CC(C)C1C(=O)N(Cc2cn(CCC3OCCO3)nn2)CCS(=O)(=O)N1Cc1ccc(-c2ccc(Cl)c(Cl)c2)cc1 (stereo unspecified)	mHTT CaM bind 98
COc1cc(CN2CCN(c3cc(C)ccc3C)CC2)cc(OC)c1OC	none
COc1ccc(C=C2Oc3c4c(cc(C)c3C2=O)OCN(CC2CCCO2)C4)cc1OC (stereo unspecified)	none
COc1cccc(CN2CCc3c(cc(C(=O)NC(C)C)n3C)C2)c1	none
O=C(c1ccccc1)c1c(-c2ccccc2)csc1Nc1ccccc1	none (no result: mHTT CaM bind)
O=C1CC(=Nc2ccc(Br)cc2)NN1c1ccccc1	mHTT CaM bind 77.0
COc1ccc(-c2ccc3nc(N4CCC(C(=O)NC(C)C)CC4)sc3n2)cc1	none
COc1ccc2c(c1)C(O)(c1c[nH]c3ccccc13)C(=O)N2 (stereo unspecified)	none
Cc1ccccc1OCC(=O)N1CCCC1c1nc(-c2cccc(Cl)c2)no1 (stereo unspecified)	none
CC(=O)n1c2c(c3ccccc31)OC(N)=C(C#N)C2c1ccc(C(C)C)cc1 (stereo unspecified)	mHTT CaM bind 50.0
Cc1[nH]c2ccccc2c1C(Nc1cccc(C(F)(F)F)c1)c1cccnc1 (stereo unspecified)	none
COc1cc(C)c(S(=O)(=O)n2cnc3cc(C)c(C)cc32)cc1C	mHTT CaM bind 67.0
O=C(O)c1ccc(N=Cc2ccc3c(c2)OCO3)cc1	none
COc1ccccc1NC(=O)N1CCN(c2cc(Oc3ccc(C)cc3)nc(C)n2)CC1	none
COc1ccc(C(C[N+](=O)[O-])c2c(C)[nH]c3ccccc23)cc1OC (stereo unspecified)	none
CCN(CC)c1ccc(NC(=O)c2ncn[nH]2)cc1	none
c1ccc(C2=NN3C(C2)c2ccccc2OC3c2cccnc2)cc1 (stereo unspecified)	none
Cc1cc(C(=O)N(C)C)c(C)n1-c1ccc(O)cc1	none
COc1ccccc1C1CN(C(C)=O)CC1C(=O)NC1CC1 (stereo unspecified)	none
CCn1ccc(C(=O)N2CCCC2c2nc(-c3cccc(Cl)c3)no2)n1 (stereo unspecified)	none
O=C(NCCc1csc2nc(-c3cccs3)nn12)C1(c2ccccc2)CCOCC1	none
N#CC1=C(N)OC2=C(C(=O)CCC2)C1c1ccccc1 (stereo unspecified)	none
O=C1c2ccccc2C(=O)c2c1oc1c3c(ccc21)OCN(CCc1ccccc1)C3	mHTT CaM bind 60.6
CC(C)NC(=O)C1=CCN(C(=O)c2ccccc2F)CC1	none
NC1CCSc2ccccc21 (stereo unspecified)	none (no result: Pf apPOL inh)
Cc1oc2ccn(C)c(=O)c2c1C(=O)NCc1cccc(Br)c1	none
O=C(Nc1ccc([N+](=O)[O-])cc1)c1cccc(S(=O)(=O)Nc2ccc(F)cc2)c1	none
Brc1ccccc1-c1nnc2n1N=C(c1ccccc1)CS2	none
Cc1ccc(CNS(=O)(=O)c2ccc3[nH]c4c(c3c2)CCCC4)o1	mHTT CaM bind 50
Cc1nc(C)c(Cc2ccccc2F)c(N2CCN(C(=O)C3CCCC3)CC2)n1	none
COc1ccc(OC)c(NC(NC(=O)c2ccco2)C(=O)c2ccc(Cl)cc2)c1 (stereo unspecified)	mHTT CaM bind 67.0
O=C(CSc1nnc(-c2ccco2)c(-c2ccco2)n1)c1ccc(Cl)cc1	mHTT CaM bind 61
C=CCN1C(=O)C(O)(CC(=O)c2ccc(C)cc2C)c2ccccc21 (stereo unspecified)	mHTT CaM bind 60.0
CC(=O)c1ccc(N2CCN(Cc3coc4c(Cl)cc(Cl)cc4c3=O)CC2)cc1	none
COc1ccc(-c2ccc(C)cc2)cc1[C@H]1[C@H]2C=CC[C@@H](C)[C@@H]2C(=O)N1Cc1ccccc1	none
Cc1ccc(F)cc1NC(=O)C1CCN(c2c(C#N)cnc3ccc(F)cc23)CC1	none
COc1ccc(SC[C@H](CC(C)C)N2CCN(CCc3ccccc3)CCC2=O)cc1	mHTT CaM bind 99.5
COc1ccc2nc(NC(=O)Cn3c(-c4ccccc4F)nc4ccccc4c3=O)sc2c1	mHTT CaM bind 100
CCOc1ccc(/C=C2\C(=O)Nc3ccc(Cl)cc32)cc1	none
CC(/C=C1\SC(=O)N(c2ccc(O)cc2)C1=O)=C\c1ccccc1	mHTT CaM bind 60
Cc1ccccc1N=c1oc2ccc(Cl)cc2cc1C(=O)Nc1nccs1	none
O=S(=O)(Nc1ccccc1Br)c1ccc2nc(-c3ccccc3)[nH]c2c1	none
COc1ccc(C(Nc2ccccn2)c2ccc3ccc(C)nc3c2O)cc1C (stereo unspecified)	mHTT CaM bind 81
O=S(=O)(c1ccc(-c2csc(=Nc3cccc(Cl)c3)n2CCO)cc1)N1CCCCC1	mHTT CaM bind 51.0
CCOc1ccc(NC(=O)C2CCc3sc(C(=O)N(C)C)cc3C2)cc1 (stereo unspecified)	none
Oc1ccc(Cl)cc1C1=NNC(c2ccc(Br)cc2)C1 (stereo unspecified)	mHTT CaM bind 75
CSc1ccc(N2CC(c3nnc(NC(=O)c4ccc(Cl)cc4)o3)CC2=O)cc1 (stereo unspecified)	none
FC(F)(F)c1ccc2nnc(-c3cccc(I)c3)n2c1	none
CC(=NN=C1NC(=O)CS1)c1ccc(Cl)s1	none (no result: mHTT CaM bind)
COc1cccc(CN2CCc3c(cc(C(=O)Nc4ccccc4)n3C)C2)c1	mHTT CaM bind 59
